Experiments:
[1] = biological target: Rho-associated protein kinase 2 (Homo sapiens) (UniProt O75116); conditions: at 1 µM
[2] = biological target: Rho-associated protein kinase 2 (Homo sapiens) (UniProt O75116); conditions: at 10 µM
[3] = biological target: Proto-oncogene tyrosine-protein kinase receptor Ret (Homo sapiens) (UniProt P07949); conditions: at 1 µM
[4] = biological target: Proto-oncogene tyrosine-protein kinase receptor Ret (Homo sapiens) (UniProt P07949); conditions: at 10 µM
[5] = biological target: Macrophage-stimulating protein receptor (Homo sapiens) (UniProt Q04912); conditions: at 1 µM
[6] = biological target: Macrophage-stimulating protein receptor (Homo sapiens) (UniProt Q04912); conditions: at 10 µM
[7] = biological target: Proto-oncogene tyrosine-protein kinase ROS (Homo sapiens) (UniProt P08922); conditions: at 1 µM
[8] = biological target: Proto-oncogene tyrosine-protein kinase ROS (Homo sapiens) (UniProt P08922); conditions: at 10 µM
[9] = biological target: T1, Tyrosine-protein kinase receptor TYRO3 (Homo sapiens) (UniProt Q06418); conditions: at 1 µM
T1 sequence (whole entry): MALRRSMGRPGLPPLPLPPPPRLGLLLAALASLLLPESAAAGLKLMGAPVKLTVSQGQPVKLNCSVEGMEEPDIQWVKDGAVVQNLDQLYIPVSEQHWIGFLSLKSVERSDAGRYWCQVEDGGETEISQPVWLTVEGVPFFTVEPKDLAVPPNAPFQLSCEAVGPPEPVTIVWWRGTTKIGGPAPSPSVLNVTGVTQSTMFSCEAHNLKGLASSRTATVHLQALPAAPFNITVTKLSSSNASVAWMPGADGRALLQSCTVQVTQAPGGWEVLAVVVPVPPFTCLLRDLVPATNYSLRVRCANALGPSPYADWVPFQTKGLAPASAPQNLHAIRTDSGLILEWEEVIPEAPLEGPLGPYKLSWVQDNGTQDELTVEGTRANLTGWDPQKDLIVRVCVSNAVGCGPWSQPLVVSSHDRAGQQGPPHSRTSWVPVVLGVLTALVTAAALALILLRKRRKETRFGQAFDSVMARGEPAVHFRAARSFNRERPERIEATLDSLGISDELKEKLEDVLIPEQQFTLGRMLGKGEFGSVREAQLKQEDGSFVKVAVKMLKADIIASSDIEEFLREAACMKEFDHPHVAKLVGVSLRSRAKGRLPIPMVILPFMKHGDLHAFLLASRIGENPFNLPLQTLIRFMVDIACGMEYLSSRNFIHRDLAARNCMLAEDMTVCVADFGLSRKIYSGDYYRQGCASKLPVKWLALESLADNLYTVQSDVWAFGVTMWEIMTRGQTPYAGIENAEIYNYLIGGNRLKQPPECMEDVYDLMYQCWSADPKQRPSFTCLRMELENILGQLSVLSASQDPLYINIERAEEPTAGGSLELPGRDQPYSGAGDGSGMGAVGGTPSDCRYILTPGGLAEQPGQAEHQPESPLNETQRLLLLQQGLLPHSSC

[10] = biological target: T1, Tyrosine-protein kinase receptor TYRO3 (Homo sapiens); conditions: at 10 µM

Sequence of Proto-oncogene tyrosine-protein kinase ROS (Homo sapiens) (P08922 whole entry): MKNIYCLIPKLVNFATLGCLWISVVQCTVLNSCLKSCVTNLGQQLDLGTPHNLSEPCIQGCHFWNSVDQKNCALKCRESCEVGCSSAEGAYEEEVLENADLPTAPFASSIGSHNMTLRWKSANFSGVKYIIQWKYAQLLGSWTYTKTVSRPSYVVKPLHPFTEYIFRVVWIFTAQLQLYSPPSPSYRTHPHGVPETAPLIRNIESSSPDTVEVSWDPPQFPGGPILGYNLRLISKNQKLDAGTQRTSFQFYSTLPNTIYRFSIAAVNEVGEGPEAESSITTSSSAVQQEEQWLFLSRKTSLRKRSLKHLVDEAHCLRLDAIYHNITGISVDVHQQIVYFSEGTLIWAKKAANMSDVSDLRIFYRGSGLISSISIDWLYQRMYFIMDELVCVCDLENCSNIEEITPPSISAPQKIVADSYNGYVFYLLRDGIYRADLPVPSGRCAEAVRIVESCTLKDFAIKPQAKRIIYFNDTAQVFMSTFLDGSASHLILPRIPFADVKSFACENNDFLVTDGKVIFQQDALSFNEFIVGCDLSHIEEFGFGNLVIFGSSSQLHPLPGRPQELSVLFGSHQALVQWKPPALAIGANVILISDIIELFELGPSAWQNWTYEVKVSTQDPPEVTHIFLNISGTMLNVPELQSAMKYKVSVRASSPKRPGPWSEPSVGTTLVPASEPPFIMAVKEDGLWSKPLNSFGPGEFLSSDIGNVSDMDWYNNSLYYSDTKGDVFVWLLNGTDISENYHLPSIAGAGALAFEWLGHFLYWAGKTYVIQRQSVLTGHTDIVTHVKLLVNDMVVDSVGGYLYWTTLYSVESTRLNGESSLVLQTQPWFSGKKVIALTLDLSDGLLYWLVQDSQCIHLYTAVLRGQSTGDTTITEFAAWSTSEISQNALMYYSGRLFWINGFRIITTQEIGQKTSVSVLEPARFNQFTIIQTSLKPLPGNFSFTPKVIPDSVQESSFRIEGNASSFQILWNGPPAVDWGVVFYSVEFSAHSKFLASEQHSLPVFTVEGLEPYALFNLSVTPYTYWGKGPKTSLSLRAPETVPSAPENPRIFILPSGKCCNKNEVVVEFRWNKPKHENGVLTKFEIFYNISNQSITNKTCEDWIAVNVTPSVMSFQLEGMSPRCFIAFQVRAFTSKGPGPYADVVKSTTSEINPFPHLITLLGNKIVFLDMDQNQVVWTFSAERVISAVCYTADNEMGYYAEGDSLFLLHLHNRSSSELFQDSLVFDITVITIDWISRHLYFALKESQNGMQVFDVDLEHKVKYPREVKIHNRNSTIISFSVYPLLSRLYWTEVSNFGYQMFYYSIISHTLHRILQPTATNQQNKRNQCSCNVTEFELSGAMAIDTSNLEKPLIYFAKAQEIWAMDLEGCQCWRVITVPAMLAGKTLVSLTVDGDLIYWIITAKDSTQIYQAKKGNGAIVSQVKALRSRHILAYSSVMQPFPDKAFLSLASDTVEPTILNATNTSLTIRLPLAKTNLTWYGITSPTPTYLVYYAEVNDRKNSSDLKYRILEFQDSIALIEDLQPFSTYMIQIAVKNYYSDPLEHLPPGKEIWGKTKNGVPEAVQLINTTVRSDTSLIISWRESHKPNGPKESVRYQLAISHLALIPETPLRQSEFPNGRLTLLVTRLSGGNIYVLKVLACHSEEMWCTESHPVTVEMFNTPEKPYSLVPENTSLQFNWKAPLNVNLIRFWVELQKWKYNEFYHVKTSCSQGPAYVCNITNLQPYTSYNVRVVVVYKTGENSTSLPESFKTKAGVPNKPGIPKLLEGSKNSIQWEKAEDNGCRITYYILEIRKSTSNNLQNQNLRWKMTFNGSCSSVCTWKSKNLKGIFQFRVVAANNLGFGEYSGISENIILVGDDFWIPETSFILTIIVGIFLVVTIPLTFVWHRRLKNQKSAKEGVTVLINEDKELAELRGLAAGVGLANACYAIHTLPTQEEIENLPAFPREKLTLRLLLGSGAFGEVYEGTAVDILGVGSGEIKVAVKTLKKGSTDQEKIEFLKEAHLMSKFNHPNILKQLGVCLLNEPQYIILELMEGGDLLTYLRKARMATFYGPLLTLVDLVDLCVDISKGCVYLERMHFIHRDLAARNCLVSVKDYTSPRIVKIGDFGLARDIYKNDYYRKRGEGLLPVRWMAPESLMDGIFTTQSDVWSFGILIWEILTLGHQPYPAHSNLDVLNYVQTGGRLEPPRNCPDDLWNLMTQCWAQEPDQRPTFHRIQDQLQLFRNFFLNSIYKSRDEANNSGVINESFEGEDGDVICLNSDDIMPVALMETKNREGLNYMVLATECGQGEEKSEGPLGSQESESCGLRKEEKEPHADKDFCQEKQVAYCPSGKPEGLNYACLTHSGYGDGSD
Sequence of Proto-oncogene tyrosine-protein kinase receptor Ret (Homo sapiens) (P07949 whole entry): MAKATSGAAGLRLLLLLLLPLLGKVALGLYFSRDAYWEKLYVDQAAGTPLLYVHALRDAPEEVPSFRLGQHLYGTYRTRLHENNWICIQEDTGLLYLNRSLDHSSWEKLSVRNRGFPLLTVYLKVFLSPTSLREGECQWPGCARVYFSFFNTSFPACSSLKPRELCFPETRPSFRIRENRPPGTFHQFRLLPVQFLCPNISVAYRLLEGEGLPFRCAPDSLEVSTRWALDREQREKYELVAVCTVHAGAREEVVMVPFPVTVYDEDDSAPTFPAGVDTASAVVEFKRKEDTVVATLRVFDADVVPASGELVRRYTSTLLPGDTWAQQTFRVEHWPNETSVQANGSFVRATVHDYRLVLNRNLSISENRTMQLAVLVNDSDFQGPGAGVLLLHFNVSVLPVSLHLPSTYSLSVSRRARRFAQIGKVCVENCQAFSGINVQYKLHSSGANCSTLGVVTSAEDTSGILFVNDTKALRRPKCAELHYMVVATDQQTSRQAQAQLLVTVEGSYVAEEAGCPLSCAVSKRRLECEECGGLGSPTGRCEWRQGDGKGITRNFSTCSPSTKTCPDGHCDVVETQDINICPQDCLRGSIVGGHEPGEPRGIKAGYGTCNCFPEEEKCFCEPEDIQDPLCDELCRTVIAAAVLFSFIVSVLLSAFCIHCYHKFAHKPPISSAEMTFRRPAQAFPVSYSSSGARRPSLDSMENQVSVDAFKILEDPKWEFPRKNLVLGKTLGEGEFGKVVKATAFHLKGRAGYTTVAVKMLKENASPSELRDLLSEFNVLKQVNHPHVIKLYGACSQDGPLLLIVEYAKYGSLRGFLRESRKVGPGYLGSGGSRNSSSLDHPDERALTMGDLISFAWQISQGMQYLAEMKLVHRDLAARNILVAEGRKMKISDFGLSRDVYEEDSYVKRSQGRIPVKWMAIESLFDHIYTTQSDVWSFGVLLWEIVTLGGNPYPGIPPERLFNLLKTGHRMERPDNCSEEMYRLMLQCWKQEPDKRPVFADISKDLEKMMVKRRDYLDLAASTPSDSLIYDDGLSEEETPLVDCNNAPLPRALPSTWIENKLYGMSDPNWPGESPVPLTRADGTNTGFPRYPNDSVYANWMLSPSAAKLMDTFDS
Sequence of Macrophage-stimulating protein receptor (Homo sapiens) (Q04912 25-304 limits assumed): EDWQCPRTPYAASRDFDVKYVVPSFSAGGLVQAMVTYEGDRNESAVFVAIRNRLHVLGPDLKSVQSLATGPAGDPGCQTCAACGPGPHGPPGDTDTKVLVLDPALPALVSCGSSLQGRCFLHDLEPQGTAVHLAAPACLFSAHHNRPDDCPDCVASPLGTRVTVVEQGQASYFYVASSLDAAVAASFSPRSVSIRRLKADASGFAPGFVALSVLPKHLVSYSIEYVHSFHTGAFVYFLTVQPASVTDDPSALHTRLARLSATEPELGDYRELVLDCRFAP
Sequence of Macrophage-stimulating protein receptor (Homo sapiens) (Q04912 310-1400 limits assumed): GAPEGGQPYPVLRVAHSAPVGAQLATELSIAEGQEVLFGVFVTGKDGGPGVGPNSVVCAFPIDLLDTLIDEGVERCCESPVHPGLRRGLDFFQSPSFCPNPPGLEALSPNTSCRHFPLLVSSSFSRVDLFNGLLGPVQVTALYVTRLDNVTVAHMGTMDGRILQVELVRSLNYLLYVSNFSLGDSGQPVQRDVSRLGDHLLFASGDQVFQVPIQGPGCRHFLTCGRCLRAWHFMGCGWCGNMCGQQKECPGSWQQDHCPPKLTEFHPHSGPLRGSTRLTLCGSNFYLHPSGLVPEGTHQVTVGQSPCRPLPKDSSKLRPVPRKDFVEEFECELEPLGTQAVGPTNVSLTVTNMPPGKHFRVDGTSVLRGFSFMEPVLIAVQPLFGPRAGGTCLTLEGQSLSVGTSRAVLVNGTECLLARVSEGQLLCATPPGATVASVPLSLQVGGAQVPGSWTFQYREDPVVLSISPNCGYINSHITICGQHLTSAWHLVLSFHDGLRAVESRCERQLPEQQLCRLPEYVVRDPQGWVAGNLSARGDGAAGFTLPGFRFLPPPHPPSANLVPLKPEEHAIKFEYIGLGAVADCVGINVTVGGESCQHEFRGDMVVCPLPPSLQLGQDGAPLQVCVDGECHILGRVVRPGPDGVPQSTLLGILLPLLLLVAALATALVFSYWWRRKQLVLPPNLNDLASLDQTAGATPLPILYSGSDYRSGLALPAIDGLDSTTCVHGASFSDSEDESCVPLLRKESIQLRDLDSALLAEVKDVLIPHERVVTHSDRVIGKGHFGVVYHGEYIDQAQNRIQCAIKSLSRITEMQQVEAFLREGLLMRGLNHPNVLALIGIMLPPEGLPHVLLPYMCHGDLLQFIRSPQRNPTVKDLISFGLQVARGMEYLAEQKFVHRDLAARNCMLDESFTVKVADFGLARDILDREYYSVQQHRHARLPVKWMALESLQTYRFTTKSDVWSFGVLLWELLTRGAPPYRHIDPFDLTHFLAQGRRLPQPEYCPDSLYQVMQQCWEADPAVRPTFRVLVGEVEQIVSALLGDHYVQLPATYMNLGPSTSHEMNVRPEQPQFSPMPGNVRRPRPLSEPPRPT

Row | SMILES | residual activity [1] [%] | residual activity [2] [%] | residual activity [3] [%] | residual activity [4] [%] | residual activity [5] [%] | residual activity [6] [%] | residual activity [7] [%] | residual activity [8] [%] | residual activity [9] [%] | residual activity [10] [%]
1 | O=C(O)c1ccc2c3c1cccc3c(=O)n1c3ccccc3nc21 | 119 | 107 | 97 | 61 | 106 | 109 | 109 | 101 | 98 | 88
2 | CCN(CC)CCCCN1c2ccccc2Oc2ccc(Cl)cc21 | 110 | 91 | 108 | 117 | 105 | 91 | 100 | 101 | 108 | 108
3 | c1ccc(-c2n[nH]cc2-c2ccnc3ccccc23)nc1 | 93 | 76 | 104 | 91 |  |  | 98 | 93 | 93 | 75
4 | COc1cc2ncnc(Nc3ccc(Oc4ccccc4)cc3)c2cc1OC | 104 | 84 | 25 | 7 | 92 | 59 | 102 | 101 | 14 | 7
5 | CO[C@H]1[C@@H](OC)C[C@H](C)[C@@H](OC)C2=CC(=O)C=C(NC(=O)/C(C)=C/C=C/[C@H](OC)[C@@H](OC(N)=O)/C(C)=C/[C@@H]1C)C2=O |  |  | 108 | 106 | 85 | 85 | 92 | 94 | 86 | 101
6 | O=C1NC(=O)c2c1c1c3ccccc3[nH]c1c1[nH]c3cc(Br)ccc3c21 | 93 | 89 | 91 | 77 | 79 | 83 | 102 | 96 | 110 | 98
7 | O=C(Nc1cccc(Nc2cc(Nc3cccc(C(F)(F)F)c3)ncn2)c1)C1CC1 | 94 | 80 | 89 | 95 | 96 | 53 | 92 | 88 | 88 | 30
8 | Cn1cnc2cc3c(Nc4cccc(Br)c4)ncnc3cc21 | 93 | 81 | 66 | 65 | 88 | 64 | 91 | 98 | 59 | 53
9 | C[C@@H](N)[C@H]1CC[C@H](C(=O)Nc2ccncc2)CC1 | 19 | 4 |  |  |  | 101 | 104 | 105 | 123 | 124
10 | Cc1ccc(NC2=CC(=O)c3sc(C)nc3C2=O)cc1 | 87 | 90 | 109 | 97 | 79 | 81 | 101 | 88 | 98 | 101
11 | COc1cc2ncc(-c3ccccc3)nc2cc1OC |  |  | 94 | 92 | 98 | 92 |  |  | 96 | 98
12 | CO[C@@H]1[C@H](N(C)C(=O)c2ccccc2)C[C@H]2O[C@]1(C)n1c3ccccc3c3c4c(c5c6ccccc6n2c5c31)C(=O)NC4 | 79 | 57 | 8 | 5 | 47 | 56 | 63 | 50 |  | 84
13 | COc1cc2ncnc(Nc3ccc(NC(=O)c4ccccc4)cc3)c2cc1OC |  | 82 | 56 | 12 | 87 | 74 | 109 | 102 | 94 | 76
14 | O=C1NC(=O)/C(=C\c2ccc3nccnc3c2)S1 | 95 | 80 | 98 | 96 | 88 | 76 | 94 | 99 | 89 | 92
15 | COc1cc2ncnc(Nc3ccc(O)c(Br)c3)c2cc1OC | 39 | 40 | 23 | 1 | 90 | 50 | 88 | 84 | 38 | 4
16 | Cc1cccc(-c2[nH]c(C(C)(C)C)nc2-c2ccc3c(c2)OCO3)n1 | 103 | 82 | 98 | 107 |  |  | 91 | 94 | 97 | 
17 | Oc1ccc(Nc2nc(-c3ccc(Cl)cc3)cs2)cc1 | 100 | 102 | 97 | 87 | 95 | 106 | 110 | 97 | 97 | 96
18 | Cc1cc(Nc2nc(-c3ccccc3)nc3ccccc23)n[nH]1 |  | 98 | 2 | 0 | 79 | 54 |  | 40 | 98 | 53
19 | O=C1Nc2ccccc2/C1=C1/Nc2ccccc2/C1=N\OCCC(O)CO (configuration not stated) |  |  | 2 | -1 | 75 | 61 |  |  | 52 | 46

Row | SMILES | residual activity [1] [%] | residual activity [2] [%] | residual activity [3] [%] | residual activity [4] [%] | residual activity [5] [%] | residual activity [6] [%] | residual activity [7] [%] | residual activity [8] [%] | residual activity [9] [%] | residual activity [10] [%]
20 | CO[C@H]1C[C@@H]2CC[C@@H](C)[C@@](O)(O2)C(=O)C(=O)N2CCCC[C@H]2C(=O)O[C@H]([C@H](C)C[C@@H]2CC[C@@H](O)[C@H](OC)C2)CC(=O)[C@H](C)/C=C(\C)[C@@H](O)[C@@H](OC)C(=O)[C@H](C)C[C@H](C)/C=C/C=C/C=C/1C | 99 | 92 | 102 | 107 | 99 | 80 | 90 | 92 | 94 | 118
21 | N#CCCc1ccc2c(c1)-c1[nH]c3ccc([N+](=O)[O-])cc3c1CC(=O)N2 | 8 | 7 | 80 | 49 |  |  |  |  | 75 | 59
22 | COc1ccc(OC)c2c(=S)c3ccccc3[nH]c12 | 86 | 95 | 110 | 96 | 69 | 82 | 99 | 92 | 108 | 93
23 | c1ccc(-c2n[nH]c3c2oc2ccccc23)cc1 | 97 | 75 | 74 | 47 | 58 | 73 | 97 | 93 | 79 | 62
24 | CCN(CC)C(=O)c1ccc(Nc2nc(OCC3CCCCC3)c3nc[nH]c3n2)cc1 | 33 | 4 | 3 | 0 | 72 | 42 | 95 |  |  | 53
25 | Cn1nc2c3c(cccc31)C(=O)c1ccccc1-2 | 104 | 89 | 93 | 63 |  |  | 97 | 88 | 96 | 97
26 | CCC(=O)Nc1ccc2ncnc(Nc3cccc(Br)c3)c2c1 | 89 | 88 | 86 | 103 | 90 | 70 | 92 | 98 | 90 | 93
27 | N#CC(C#N)=C(N)/C(C#N)=C/c1ccc(O)cc1 |  |  |  |  |  | 100 | 95 | 92 |  | 
28 | CN(C)c1ccc(/C=C2\C(=O)Nc3ccccc32)cc1 | 112 | 38 | 66 | 32 | 91 | 92 | 106 | 103 | 100 | 99
29 | O=[N+]([O-])c1ccc(-c2nc(-c3ccc(F)cc3)c(-c3ccncc3)[nH]2)cc1 | 87 | 94 | 78 | 73 | 90 | 90 | 104 | 91 | 86 | 111
30 | Nc1nc(Nc2ccc(S(N)(=O)=O)cc2)nn1C(=S)Nc1c(F)cccc1F | 0 | 1 | 2 | -1 | 7 | 2 | 70 | 16 | 14 | -1
31 | CC#CC(=O)Nc1cc2c(Nc3ccc(F)c(Cl)c3)ncnc2cn1 | 92 | 77 | 100 | 104 | 101 | 76 | 94 | 92 | 85 | 82
32 | N#C/C(=C(\N)Sc1ccc(N)cc1)c1ccccc1C(F)(F)F | 102 | 95 | 109 | 90 | 88 | 83 | 100 | 89 | 103 | 98
33 | O=C1Nc2ccc(Br)cc2/C1=C\c1cc2c([nH]1)CCCC2 | 101 | 82 | 74 | 69 | 116 | 84 |  | 80 |  | 
34 | Oc1c2ccccc2c2c3c(cccc13)N=N2 | 74 | 39 | 43 | 11 | 78 | 51 | 93 | 85 | 97 | 81
35 | O=C1NC(=O)c2cc(Nc3ccc(F)cc3)c(Nc3ccc(F)cc3)cc21 | 101 | 78 | 91 | 86 | 104 | 76 | 94 | 92 | 94 | 97
36 | CN(C)CCCn1cc(C2=C(c3c[nH]c4ccccc34)C(=O)NC2=O)c2ccccc21 | 119 | 88 |  | 64 | 102 | 87 | 108 |  |  | 76
37 | CC(C)n1cnc2/c(=N/c3cccc(Cl)c3)nc(NCCO)[nH]c21 | 83 | 66 | 93 | 40 | 74 | 70 | 77 | 63 | 118 | 51

From ChEMBL document CHEMBL2218924, “A broad activity screen in support of a chemogenomic map for kinase signalling research and drug discovery” (Biochem J, 2013)
